PubChem BioAssay AID1159580 (chemical genetic matrix, 2015)
Hit rate of the full screen: of about 5,500 compounds, about 2,000 (36%) were called active. Roughly 18% stayed inconclusive and do not appear here. Cut-off read from the data, not from the text of the source: active = normalized growth mostly below about 0.91 (no sharp cut-off); inconclusive = no clear call, values can overlap the other calls; inactive = mostly above about 0.92. This is one part of the list.

Test: chemical genetic growth profiling, strain panel (AID 1159580);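 note: tested at 20 µM; growth read once vehicle control cultures reached saturation at 30 °C; 1 = growth at the plate median or of vehicle wells; lower values mean less growth of the strain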
Settings: growth OD

Measured: normalized growth

COc1ccc(C(c2ccc(OC)cc2)C(Cl)(Cl)Cl)cc1
active: S. cerevisiae deletion strains, locus YLR262C, strain YPT6 (second series), stronger effect = lower value 0.856
inactive: S. cerevisiae deletion strains, locus YJR043C, strain POL32, stronger effect = lower value 0.987 | S. cerevisiae deletion strains, locus YJR075W, strain HOC1, stronger effect = lower value 1.01 | S. cerevisiae deletion strains, locus YKL009W, strain mrt4, stronger effect = lower value 0.949 | S. cerevisiae deletion strains, locus YKL068W, stronger effect = lower value 0.995 | S. cerevisiae deletion strains, locus YKL085W, strain MDH1 (second series), stronger effect = lower value 0.999 | S. cerevisiae deletion strains, locus YKL085W, strain MDH1, stronger effect = lower value 0.999 | S. cerevisiae deletion strains, locus YKL160W, strain elf1, stronger effect = lower value 1 | S. cerevisiae deletion strains, locus YKL190W, strain CNB1, stronger effect = lower value 1.01 | S. cerevisiae deletion strains, locus YKR001C, strain vps1, stronger effect = lower value 0.966 | S. cerevisiae deletion strains, locus YKR026C, strain gcn3, stronger effect = lower value 1.01 | S. cerevisiae deletion strains, locus YKR091W, strain srl3, stronger effect = lower value 1.02 | S. cerevisiae deletion strains, locus YLL001W, strain dnm1, stronger effect = lower value 1.01 | S. cerevisiae deletion strains, locus YLL026W, stronger effect = lower value 1.02 | S. cerevisiae deletion strains, locus YLL041C, strain sdh2, stronger effect = lower value 1.02 | S. cerevisiae deletion strains, locus YLR027C, strain aat2, stronger effect = lower value 1.02 | S. cerevisiae deletion strains, locus YLR039C, strain RIC1, stronger effect = lower value 1.01 | S. cerevisiae deletion strains, locus YLR058C, strain SHM2, stronger effect = lower value 0.994 | S. cerevisiae deletion strains, locus YLR102C, strain apc9, stronger effect = lower value 0.99 | S. cerevisiae deletion strains, locus YLR221C, strain rsa3, stronger effect = lower value 0.981 | S. cerevisiae deletion strains, locus YLR258W, strain gsy2, stronger effect = lower value 1.01 | S. cerevisiae deletion strains, locus YLR262C, strain YPT6, stronger effect = lower value 1.03 | S. cerevisiae deletion strains, locus YLR268W, strain sec22, stronger effect = lower value 0.997 | S. cerevisiae deletion strains, locus YLR320W, strain mms22, stronger effect = lower value 0.963 | S. cerevisiae deletion strains, locus YLR330W, strain CHS5, stronger effect = lower value 0.998 | S. cerevisiae deletion strains, locus YLR342W, strain FKS1 (second series), stronger effect = lower value 0.975 | S. cerevisiae deletion strains, locus YLR342W, strain FKS1, stronger effect = lower value 1.01 | S. cerevisiae deletion strains, locus YLR357W, strain rsc2, stronger effect = lower value 1.03 | S. cerevisiae deletion strains, locus YLR370C, strain arc18, stronger effect = lower value 1.01 | S. cerevisiae deletion strains, locus YLR371W, strain rom2, stronger effect = lower value 0.972 | S. cerevisiae deletion strains, locus YLR384C, strain iki3, stronger effect = lower value 0.996 | S. cerevisiae deletion strains, locus YLR418C, strain cdc73, stronger effect = lower value 0.993 | S. cerevisiae deletion strains, locus YML016C, strain PPZ1, stronger effect = lower value 0.993 | S. cerevisiae deletion strains, locus YML032C, strain rad52, stronger effect = lower value 0.975 | S. cerevisiae deletion strains, locus YML120C, strain ndi1, stronger effect = lower value 1.02 | S. cerevisiae deletion strains, locus YML124C, strain tub3, stronger effect = lower value 0.983 | S. cerevisiae deletion strains, locus YMR058W, strain fet3, stronger effect = lower value 1.01 | S. cerevisiae deletion strains, locus YMR078C, strain ctf18, stronger effect = lower value 0.988 | S. cerevisiae deletion strains, locus YMR125W, strain sto1, stronger effect = lower value 1 | S. cerevisiae deletion strains, locus YMR129W, stronger effect = lower value 1.01 | S. cerevisiae deletion strains, locus YMR205C, strain PFK2, stronger effect = lower value 0.985 | S. cerevisiae deletion strains, locus YMR223W, strain ubp8, stronger effect = lower value 0.966 | S. cerevisiae deletion strains, locus YMR231W, strain pep5, stronger effect = lower value 1 | S. cerevisiae deletion strains, locus YMR263W, strain SAP30, stronger effect = lower value 1.01 | S. cerevisiae deletion strains, locus YMR307W, strain GAS1, stronger effect = lower value 0.892 | S. cerevisiae deletion strains, locus YNL067W, strain RPL9B, stronger effect = lower value 0.999 | S. cerevisiae deletion strains, locus YNL071W, strain lat1, stronger effect = lower value 0.999 | S. cerevisiae deletion strains, locus YNL128W, strain TEP1, stronger effect = lower value 0.992 | S. cerevisiae deletion strains, locus YNL153C, strain GIM3, stronger effect = lower value 0.998 | S. cerevisiae deletion strains, locus YNL209W, strain ssb2, stronger effect = lower value 1 | S. cerevisiae deletion strains, locus YNL233W, strain BNI4, stronger effect = lower value 1 | S. cerevisiae deletion strains, locus YNL248C, strain rpa49, stronger effect = lower value 1.01 | S. cerevisiae deletion strains, locus YNL250W, strain rad50, stronger effect = lower value 0.992 | S. cerevisiae deletion strains, locus YNL271C, strain bni1, stronger effect = lower value 0.988 | S. cerevisiae deletion strains, locus YNL298W, strain CLA4, stronger effect = lower value 0.977 | S. cerevisiae deletion strains, locus YNL307C, strain MCK1, stronger effect = lower value 0.964 | S. cerevisiae deletion strains, locus YNL322C, strain KRE1 (second series), stronger effect = lower value 0.985 | S. cerevisiae deletion strains, locus YNL322C, strain KRE1, stronger effect = lower value 1.01 | S. cerevisiae deletion strains, locus YNR049C, strain mso1, stronger effect = lower value 1.01 | S. cerevisiae deletion strains, locus YNR052C, strain pop2, stronger effect = lower value 0.96 | S. cerevisiae deletion strains, locus YOL006C, strain TOP1, stronger effect = lower value 1.02 | S. cerevisiae deletion strains, locus YOL012C, strain htz1 0.957 | S. cerevisiae deletion strains, locus YOL147C, strain pex11, stronger effect = lower value 0.985 | S. cerevisiae deletion strains, locus YOR001W, strain rrp6, stronger effect = lower value 0.987 | S. cerevisiae deletion strains, locus YOR061W, strain CKA2, stronger effect = lower value 1.01 | S. cerevisiae deletion strains, locus YOR069W, strain VPS5, stronger effect = lower value 0.992 | S. cerevisiae deletion strains, locus YOR070C, strain gyp1, stronger effect = lower value 1.02 | S. cerevisiae deletion strains, locus YOR080W, strain dia2, stronger effect = lower value 1.01 | S. cerevisiae deletion strains, locus YOR083W, strain WHI5, stronger effect = lower value 1 | S. cerevisiae deletion strains, locus YOR106W, strain vam3, stronger effect = lower value 0.967 | S. cerevisiae deletion strains, locus YOR136W, strain idh2, stronger effect = lower value 0.972 | S. cerevisiae deletion strains, locus YOR144C, strain elg1, stronger effect = lower value 0.982 | S. cerevisiae deletion strains, locus YOR184W, strain ser1, stronger effect = lower value 0.962 | S. cerevisiae deletion strains, locus YOR265W, strain rbl2, stronger effect = lower value 1.01 | S. cerevisiae deletion strains, locus YOR270C, strain vph1, stronger effect = lower value 0.982 | S. cerevisiae deletion strains, locus YOR290C, strain snf2, stronger effect = lower value 0.984 | S. cerevisiae deletion strains, locus YOR316C, strain cot1, stronger effect = lower value 0.995 | S. cerevisiae deletion strains, locus YPL051W, strain arl3, stronger effect = lower value 0.978 | S. cerevisiae deletion strains, locus YPL055C, strain LGE1, stronger effect = lower value 0.996 | S. cerevisiae deletion strains, locus YPL078C, strain atp4, stronger effect = lower value 1.02 | S. cerevisiae deletion strains, locus YPL106C, strain sse1, stronger effect = lower value 1.06 | S. cerevisiae deletion strains, locus YPL240C, strain hsp82, stronger effect = lower value 1.01 | S. cerevisiae deletion strains, locus YPL241C, strain CIN2, stronger effect = lower value 1 | S. cerevisiae deletion strains, locus YPR119W, strain clb2, stronger effect = lower value 0.998 | S. cerevisiae deletion strains, locus YPR141C, strain kar3, stronger effect = lower value 0.994 | S. cerevisiae deletion strains, locus YPR163C, strain tif3, stronger effect = lower value 0.97 | S. cerevisiae deletion strains, locus YPR167C, strain met16, stronger effect = lower value 0.991 | S. cerevisiae deletion strains, strain wtn01, stronger effect = lower value 1 | S. cerevisiae strains, strain wild type, stronger effect = lower value 1
